WRN inhibitor: qHTS for Inhibitors of WRN Helicase; WRN helicase unwinding, fluorescent forked duplex, kinetic; Potency, µM (series often up to 114 µM), without a hit: at the highest dose activity change, negative = inhibition, most hits filed as inhibitors; actives 0.46% (n = 360,000); AID 651768, 2012; note: % is set by controls: 0 for no effect and ±100 for the full control effect; nearly all actives have a fitted effect of over 55% in size
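Primary qHTS, 1536-well format. 20 nM WRN + compound, 15 min RT; start with 100 nM forked fluorophore/quencher duplex, 2 mM ATP (final); kinetic read ex 525/em 598 nm.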
Pol iota inh: qHTS for Inhibitors of Polymerase Iota; actives 1% (n = 390,000); Potency, µM (doses to about 115 µM), for inactives: top-dose activity, negative = inhibition, usual class: inhibitors; AID 588590, 2011; DNA polymerase iota (Homo sapiens), Q9UNA4; Pol iota fluorescent replication assay, 10 min
Target sequence (Q9UNA4 whole entry, looked up): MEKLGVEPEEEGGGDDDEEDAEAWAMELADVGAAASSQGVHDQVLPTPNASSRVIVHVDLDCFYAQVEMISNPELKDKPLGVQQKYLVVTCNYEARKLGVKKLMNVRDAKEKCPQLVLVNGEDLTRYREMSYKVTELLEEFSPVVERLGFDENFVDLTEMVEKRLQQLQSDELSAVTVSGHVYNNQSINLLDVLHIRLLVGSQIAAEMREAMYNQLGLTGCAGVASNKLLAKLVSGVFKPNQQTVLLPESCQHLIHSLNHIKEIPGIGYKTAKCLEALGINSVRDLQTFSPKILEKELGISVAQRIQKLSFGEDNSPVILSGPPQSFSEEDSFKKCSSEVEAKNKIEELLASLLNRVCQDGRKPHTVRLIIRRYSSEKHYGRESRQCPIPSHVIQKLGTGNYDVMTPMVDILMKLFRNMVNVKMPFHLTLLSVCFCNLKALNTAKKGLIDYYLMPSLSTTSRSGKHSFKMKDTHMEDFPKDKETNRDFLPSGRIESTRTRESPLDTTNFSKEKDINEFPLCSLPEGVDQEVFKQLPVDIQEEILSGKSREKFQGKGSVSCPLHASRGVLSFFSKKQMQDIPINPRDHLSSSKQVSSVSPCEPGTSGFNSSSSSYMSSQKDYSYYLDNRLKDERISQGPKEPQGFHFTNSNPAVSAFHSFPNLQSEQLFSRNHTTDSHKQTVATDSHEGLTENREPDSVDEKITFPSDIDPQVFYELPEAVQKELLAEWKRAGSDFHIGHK
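Fluorescent replication assay read twice, at 0 min and 10 min after adding 50 nM (final) substrate. Enzyme (10 nM) and compounds were first incubated 15 min at room temperature; enzyme-free buffer wells were negative controls.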
POLB inh: qHTS Assay for Inhibitors of DNA Polymerase Beta; P06746; Pol beta primer extension/strand displacement, fluorescence kinetic; Potency, µM (highest dose often 114 µM), without a hit: at the highest dose activity change, negative = inhibition, actives largely listed as inhibitors; actives 1.3% (n = 340,000); AID 485314, 2010; note: % is set by controls: 0 for no effect and ±100 for the full control effect
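Homogeneous kinetic assay of primer extension and strand displacement by 10 nM Pol beta, preincubated 15 min at room temperature with compound before 50 nM substrate (final) was added. Read at 0 and 10 min; four-parameter Hill fit.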
Pol eta inh: qHTS for Inhibitors of Polymerase Eta | DNA polymerase eta (Homo sapiens), Q9Y253 | recombinant Pol eta, fluorescent DNA replication assay | Potency, µM (doses to about 114 µM), inactives show at the top dose activity change, negative = inhibition, most hits filed as inhibitors | actives 1.2% (n = 390,000); note: % is set by controls: 0 for no effect and ±100 for the full control effect
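Pol eta (10 nM) was preincubated with compounds for 15 min at room temperature, after which fluorescent replication substrate (50 nM final) was added to start the reaction. Fluorescence was read kinetically at 0 and 10 min.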
POLK inh: qHTS for Inhibitors of Polymerase Kappa; AID 588579, 2011; Potency, µM (top dose mostly 107 µM), without a hit: at the highest dose activity, negative = inhibition, most hits filed as inhibitors; DNA polymerase kappa (Homo sapiens), Q9UBT6; purified Pol kappa, fluorescent DNA synthesis assay, 10 min; actives 0.53% (n = 400,000); note: % is set by controls: 0 for no effect and ±100 for the full control effect
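Kinetic fluorescence readout at 0 and 10 min followed reaction start with substrate at 50 nM final. Beforehand, enzyme (10 nM Pol kappa) stood 15 min with compound at room temperature; buffer-only wells were negative controls.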
FEN1 inh: qHTS Assay for the Inhibitors of Human Flap endonuclease 1 (FEN1) | Recombinant FEN1 flap cleavage, fluorescence, 15 min | Potency, µM (highest dose often 114 µM), without a hit: top-dose activity change, negative = inhibition, hits mostly inhibitors | P39748 | actives 0.35% (n = 390,000); note: % is set by controls: 0 for no effect and ±100 for the full control effect; nearly all actives have a fitted effect of over 65% in size
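Concentration–response screening of FEN1 (10 nM): 15 min compound preincubation at room temperature, reaction started with 50 nM substrate and read at 0 and 15 min. Corrected, normalized data were fitted by a four-parameter Hill equation.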
* = called active by the depositor; ? = inconclusive; . = no result shown; [ ] = another dose, or the depositor's remark. Rows were chosen to be rich in hits. Some 2.4% of all compounds tested hit in one or more screens of this group. Calls come from the whole dose curve; as a rule, active = well fitted curve in the direction sought with a large enough effect; inconclusive = small, poorly fitted or top-dose-only effect, or another doubt; inactive = no such curve, though single readings can be large; an effect the other way counts as inactive or inconclusive. Potency is the fitted concentration of half-maximal effect.

SMILES | WRN inhibitor | Pol iota inh | POLB inh | Pol eta inh | POLK inh | FEN1 inh
CC1CC1C(=O)OCC(=O)Nc1ncc(Cl)cc1Cl (stereo not given) | ? | 14µM* | . | 28µM* | ? | -13%
c1csc(Cc2nn3c(-c4ccncc4)nnc3s2)c1 | ? | 20µM* | 32µM* | ? | 40µM* | ?
C#Cc1ccc([C@@H]2C=C(C(=O)NCc3ccccc3)O[C@H](OCCCCO)C2)cc1 | -26% | 50µM* | . | 45µM* | ? | -4%
N#CC1=C(S)N(c2ccccc2)C(c2ccc(-c3cc(Cl)ccc3Cl)o2)NC1=O (stereo not given) | -18% | -27% | 32µM* | 6% | -9% | -20%
Cc1ccc(-c2csc(N3N=C(c4ccccc4)/C(=C\c4ccc(N(C)C)cc4)C3=O)n2)cc1 | . | . | 50µM* | . | . | .
COc1ccc(OC)c(S(=O)(=O)n2cnc3ccccc32)c1 | 1% | 8% | 27% | -1% | 3% | 11%
Cc1ccc(CCNC(=O)c2sc3nc4n(c(=O)c3c2C)CCCC4)cc1 | . | 16% | -14% | -9% | -15% | 2%
Cc1cccc(/C(N)=N/OC(=O)c2ccoc2C)c1 | 9% | -6% | 5% | -14% | 1% | -1%
COCCCNC(=O)C1CC(=O)N(CCc2ccc(OC)c(OC)c2)C1 (stereo not given) | -12% | -4% | 0% | 32µM* | -18% | -12%
COc1ccc(CCNC(=O)c2ccc(Cl)cc2)cc1OC | 5% | 99% | 1% | 5% | -7% | -1%
Cc1cccc(OCC(=O)N(Cc2cccc(Cl)c2)Cc2ccco2)c1C | . | -11% | -3% | . | 2% | 1%
CSc1cccc(NC(=O)/C=C/c2ccco2)c1 | -11%[11.6 µM] | ? | 32µM* | 79µM* | ? | -18%
Cc1ccnc(NS(=O)(=O)c2ccc(NC(=O)c3cc(-c4ccc(Br)cc4)nc4ccccc34)cc2)n1 | ? | 45µM* | 79µM* | 35µM* | -32% | -12%
COC(=O)c1c(C)sc(-c2c(-c3ccc4c(c3)OCCO4)[nH]c3[nH]c(=O)[nH]c(=O)c23)c1O | . | ? | 40µM* | . | ? | -25%
COc1ccccc1CNC(=O)CCNS(=O)(=O)c1ccc2[nH]c(=O)oc2c1 | -4%[11.6 µM] | -21% | ? | 79µM* | -24% | -4%
O=C(c1cccs1)N1CCCc2cc(NS(=O)(=O)c3ccc(Br)cc3)ccc21 | . | 23% | 0% | -22% | -12%[60.1 µM] | ?
Cc1ccc(S(=O)(=O)Nc2ccc(O)c3ccccc23)c(C)c1 | 50µM* | ? | -19% | -6% | -16% | ?
COc1cc(/C=C2\C(=O)NN(c3ccc(C)cc3)C2=O)cc([N+](=O)[O-])c1O | ? | -11% | ? | 22µM* | -26% | -5%
O=c1cc(COc2ncnc3ccccc23)nc2sccn12 | -10%[57.1 µM] | 28µM* | ? | -7% | -26% | -10%
CCOC(=O)Cc1cn2c(=O)cc(CSCC(=O)Nc3ccc(C)c(C)c3)nc2s1 | -26% | ? | ? | 89µM* | -20% | 36%
CN1c2ccccc2C(C)(C)C12C=Nc1c(cc(N3CCOCC3)c3ccccc13)O2 (stereo not given) | -23% | 3.5µM* | 3% | 1% | -20% | -13%
CCOC(=O)c1nc2sc3c(c2c(=O)[nH]1)CCCC3 | -9% | 11% | -12% | 8% | 1% | -4%
CCOc1ccccc1C(=O)Nc1c(C(=O)Nc2ccc(F)cc2)oc2ccccc12 | . | 20% | -2% | ? | -9% | -3%
COC(=O)CCC(=O)OC1(C)C(=O)C=C2C=C(c3ccsc3)OC=C2C1=O (stereo not given) | ? | 14µM* | . | 5µM* | 20µM* | 32µM*
CCOc1ccc(Nc2cc(C)nc3nc(Cc4ccc(Cl)cc4)nn23)cc1 | . | 79µM* | ? | -20% | -29% | 7%
SMILES | WRN inhibitor | Pol iota inh | POLB inh | Pol eta inh | POLK inh | FEN1 inh
CC(=O)NS(=O)(=O)c1ccc(NC(=O)c2cc(-c3ccc(C)cc3)nc3ccccc23)cc1 | -5% | 111% | -30% | 1% | -5% | -6%
O=C1NC(=O)C(Cc2ccc(OCCN3COc4ccccc4C3=O)cc2)S1 (stereo not given) | . | . | . | . | -8%[12 µM] | .
CN(C)c1ncc2nc(-c3ccccc3)c(=O)n(CCC#N)c2n1 | . | . | . | . | -3%[60.1 µM] | .
Cc1ccc2c(C)nc(Nc3nc(CSc4nnc(C)s4)cc(=O)[nH]3)nc2c1 | 14% | 38% | 253% | 29% | 14% | ?
O=C(C[N+]12CCCc3cccc(c31)CCC2)c1ccc(Cl)c2ccccc12 | . | 29% | . | . | -13% | 13%
Cc1ccc2c(=O)cc(C(=O)Nc3nc4ccc(Cl)cc4s3)oc2c1 | . | 5% | -1% | 2% | 3% | 17%
COc1ccc(CCNC(=O)C2CCN(c3ncnc4c3nc3n4CCCCC3)CC2)c(OC)c1 | . | 13% | 9% | -14% | -1% | 5%
Cn1cnc([N+](=O)[O-])c1SCC(O)CN1CCCCC1 (stereo not given) | 6% | -12% | -15% | -1% | 5% | -4%
O=c1c2ccccc2ncn1Cc1ccc(Cl)c(Cl)c1 | 1% | 37% | 12% | -18% | 1% | -14%
CCOC(=O)N1CCC(N2Cc3cccc(C(=O)NCc4ccc5c(c4)OCO5)c3C2=O)CC1 | -26% | 45µM* | 25µM* | ? | -51% | 3%
O=C(CCC(=O)c1cccs1)Nc1ccc(N2CCCCC2)cc1 | 2%[11.6 µM] | ? | ? | 89µM* | ? | 1%
CCCCCCCCOc1ccccc1C(=O)Nc1ccc(C(=O)OCC[N+](C)(CC)CC)cc1 | . | . | . | . | -3%[19.4 µM] | .
Nc1nc(NC2CC2)c2ncn([C@H]3C=C[C@@H](CO)C3)c2n1 | . | . | . | . | 2%[60.1 µM] | .
CSc1ccc(-c2sc(Nc3ccccc3)n[n+]2-c2ccccc2)cc1 | 20% | ? | ? | 4% | -15% | 22µM*
CCN(C(=O)C(=O)c1c(C)[nH]c2ccccc12)c1ccccc1 | . | 2% | . | . | 6% | -20%
O=C(CN1CCCCC1)Nc1nnc(-c2ccc([N+](=O)[O-])cc2)s1 | -15%[57.1 µM] | -23% | 8% | 18µM* | -12% | 2%
COc1cc(/C=N/Nc2nc3ccccc3s2)cc([N+](=O)[O-])c1O | ? | -8% | 22µM* | 56µM* | -6% | 45µM*
